Entries with a potency or affinity are not part of this list. Calls of active or inactive are those of the source. The rule behind the calls is not given here.

The record followed here is PubChem BioAssay AID504397 (Broad Institute, 2011).

A short description of the assay: toxicity toward cultured mammalian cells – cell-based, plate reader, cherry-pick samples, cytotoxicity control, dose response (AID 504397). The note with it: plate reader viability; series mostly up to 35 µM.
In the case of `CCCCCCCCCCOC(=O)Cn1c(COc2ccccc2C)[n+](C)c2ccccc21`, the compound was classed as inactive.

`O=C(COC(=O)c1ccccc1Cc1ccccc1)NC1CCS(=O)(=O)C1` (stereo unspecified): the outcome was inactive.

Take `COC(=O)C1CCCN1S(=O)(=O)c1ccc2ccccc2c1` (stereo unspecified): the result was inactive.

On to `COc1ccc(-n2c(SCc3ccc([N+](=O)[O-])cc3)nnc2-c2ccc(C)cc2)cc1`, for which the call was inactive.

With `CCOC(=O)[C@@H]1[C@H]2COc3ccc(Br)cc3[C@@H]2N2C(=O)N(c3cccc(Cl)c3)C(=O)[C@]12C`, the compound was classed as inactive.

With `CN(C)CCN(C(=O)c1ccc2ccccc2c1)c1nc2ccc(F)cc2s1`, the compound was called inactive.

Regarding `O=C(C(Cc1ccccc1)N1C(=O)c2ccccc2C1=O)N1c2ccccc2CCc2ccccc21` (stereo unspecified), the compound was called inactive.

As for `O=C(c1cc(-c2ccccc2)nc2ccccc12)N1CCN(c2ccccn2)CC1`, the call was inactive.

Consider `N/C(Cc1ccc([N+](=O)[O-])cc1)=N\OC(=O)c1ccc2ccccc2c1`, for which the compound was called inactive.

For `CC(C)c1c(C(=O)N/N=C/c2cccc3ccccc23)nnn1-c1nonc1N`, the compound was called inactive.

In the case of `CC(=O)c1ccc(-c2ccc(C(=O)N3CCC(C(N)=O)CC3)o2)cc1`, the call was inactive.

With `CC(/C=N\NC(=O)CN1CCN(S(=O)(=O)c2ccc(C)cc2)CC1)=C\c1ccccc1`, the compound was called inactive.

For `O=C(Nc1sc2c(c1C(=O)c1ccc(Cl)cc1)CCCC2)c1cccnc1`, the call was inactive.

`CC1CCN(Cc2c(C(=O)N/N=C/c3cccc(C(F)(F)F)c3)nnn2-c2nonc2N)CC1`: the call was inactive.

For the compound `Nc1nonc1-n1nnc(C(=O)N/N=C/c2ccoc2)c1CSc1ccccc1`, the compound was called inactive.

For `Cc1ccc(C(=O)c2c3ccc(C(F)(F)F)cc3nn2CCC(N)=O)cc1`, the outcome was inactive.

Take `CCn1cc(/C=C(\NC(=O)c2ccccc2F)C(=O)N2CCOCC2)c2ccccc21`: the compound was classed as inactive.

For `Cc1ccc2nc(N(CCN(C)C)C(=O)c3ccc4ccccc4c3)sc2c1`, the call was inactive.

On to `Nc1nonc1-n1nnc(C(=O)N/N=C/c2cccc(Cl)c2)c1CSc1ccc(Cl)cc1`, for which the result was inactive.

As for `COc1cccc(-c2c(C(=O)N/N=C/c3sccc3C)nnn2-c2nonc2N)c1`, the call was inactive.

Turning to `O=C(CCNS(=O)(=O)c1ccc2[nH]c(=O)oc2c1)NCc1ccccc1`, the compound was classed as inactive.

Turning to `COc1ccc(-n2nc(C(=O)NCC(=O)N3CCC(C)CC3)c3ccccc3c2=O)cc1`, the result was inactive.

Regarding `O=C(Nc1ccc2c(c1)CCC2)c1ccccc1Br`, the compound was classed as inactive.

For `Cc1cccc(-c2nnc(SCc3ccc(C#N)cc3)n2Cc2ccco2)c1`, the call was inactive.

For the compound `Cc1cccc(Nc2ccccc2C(=O)OCC(=O)N(C)C2CCS(=O)(=O)C2)c1C` (stereo unspecified), the result was inactive.

Take `COc1ccc(CN2CCN(C(c3ccc(F)cc3)c3ccc(F)cc3)CC2)c(OC)c1OC`: the call was inactive.

Consider `CS(=O)(=O)Cc1ccc(C(=O)N(CCc2ccccc2)Cc2ccccc2)cc1`, for which the compound was classed as inactive.

For the compound `CCOc1ccc(N(Cc2ccc(OC)cc2)C(=O)c2ccco2)cc1`, the compound was called inactive.

For the compound `CCOC(=O)c1cc(-c2ccccc2)sc1NC(=O)C(C)Sc1nnnn1C` (stereo unspecified), the compound was called inactive.

Turning to `CCn1nnnc1SCC(=O)Nc1nc(C)c(C)s1`, the outcome was inactive.

For the compound `CCn1cc(/C=C(\NC(=O)c2ccccc2Cl)C(=O)N2CCOCC2)c2ccccc21`, the outcome was inactive.
